Measurements published in PubChem BioAssay.
The source made the active and inactive calls. Unless noted, the rule behind the calls is not given here.

How the values were obtained:
[1] = anti-His antibody binders, primary screen, artefact control for SMM control protein annotation, biochemical, small-molecule microarray, 635 nm fluorescence (AID 1128); settings: anti-His Alexa647 antibody binding, higher = more signal;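 note: score merges feature fluorescence with signal-to-noise for each printed compound spot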
[2] = tested on: Human papillomavirus type 1a E7 protein (residues 1-88); assay: HPV1a E7 small-molecule binders, primary screen, biochemical, small-molecule microarray, residues 1-88, 635 nm (AID 1129); settings: small-molecule microarray binding, fluorescence 635 nm; higher = more signal
[3] = target: Focal adhesion kinase 1 (Homo sapiens) (UniProt Q05397); assay: small-molecule microarray binders of FAK, primary screen, biochemical, 635/667 nm fluorescence, BSA, DTT (AID 1130); settings: PTK2 binding, 635 nm fluorescence, higher = more signal;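 note: composite of spot emission at 667 nm and signal to noise over triplicate slides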
Focal adhesion kinase 1 (Homo sapiens), sequence (Q05397 whole entry, looked up): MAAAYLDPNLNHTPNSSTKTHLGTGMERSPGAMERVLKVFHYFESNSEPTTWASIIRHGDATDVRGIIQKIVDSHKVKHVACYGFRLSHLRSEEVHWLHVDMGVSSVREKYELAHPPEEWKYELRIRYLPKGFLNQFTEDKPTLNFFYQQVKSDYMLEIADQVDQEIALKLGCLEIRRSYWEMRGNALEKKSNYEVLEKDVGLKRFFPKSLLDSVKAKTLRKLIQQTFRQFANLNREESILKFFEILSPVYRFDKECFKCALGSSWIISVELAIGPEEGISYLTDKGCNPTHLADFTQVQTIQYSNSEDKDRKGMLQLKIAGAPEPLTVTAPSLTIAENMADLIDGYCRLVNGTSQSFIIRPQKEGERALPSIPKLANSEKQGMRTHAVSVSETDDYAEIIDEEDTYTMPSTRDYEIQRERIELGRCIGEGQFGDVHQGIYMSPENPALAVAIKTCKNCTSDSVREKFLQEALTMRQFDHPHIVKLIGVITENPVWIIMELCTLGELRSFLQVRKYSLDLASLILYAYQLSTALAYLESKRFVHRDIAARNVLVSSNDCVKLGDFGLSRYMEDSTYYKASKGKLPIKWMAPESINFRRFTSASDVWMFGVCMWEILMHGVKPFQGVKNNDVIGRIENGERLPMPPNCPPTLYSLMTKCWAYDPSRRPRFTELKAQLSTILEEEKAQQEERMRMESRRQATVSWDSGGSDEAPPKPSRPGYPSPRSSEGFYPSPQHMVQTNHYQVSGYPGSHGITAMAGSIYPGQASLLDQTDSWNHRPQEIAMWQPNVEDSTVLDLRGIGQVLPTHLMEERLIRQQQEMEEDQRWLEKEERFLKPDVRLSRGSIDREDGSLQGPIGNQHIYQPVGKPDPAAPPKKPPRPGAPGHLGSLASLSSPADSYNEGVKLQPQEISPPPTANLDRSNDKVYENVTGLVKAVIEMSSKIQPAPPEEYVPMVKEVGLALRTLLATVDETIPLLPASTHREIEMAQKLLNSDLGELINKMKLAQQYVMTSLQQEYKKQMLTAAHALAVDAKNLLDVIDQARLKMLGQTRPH

[4] = tested on: Fibrinogen (Alexa647-labelled); assay: fibrinogen binders on compound microarrays, profiling panel, artefact control for SMM control-protein annotation, biochemical, small-molecule microarray, 635/667 nm fluorescence (AID 1131); settings: fibrinogen-A647 binding fluorescence, higher = more signal;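 note: z-score merges 667 nm fluorescence with per-spot signal-to-noise over triplicate slides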
[5] = target: Follistatin (Homo sapiens) (UniProt P19883); assay: follistatin binders on small-molecule microarrays, primary screen, biochemical, small-molecule microarray, 635/667 nm fluorescence (AID 1132); settings: FST binding, 635 nm fluorescence, higher = more signal
Follistatin (Homo sapiens), sequence (P19883 whole entry, looked up): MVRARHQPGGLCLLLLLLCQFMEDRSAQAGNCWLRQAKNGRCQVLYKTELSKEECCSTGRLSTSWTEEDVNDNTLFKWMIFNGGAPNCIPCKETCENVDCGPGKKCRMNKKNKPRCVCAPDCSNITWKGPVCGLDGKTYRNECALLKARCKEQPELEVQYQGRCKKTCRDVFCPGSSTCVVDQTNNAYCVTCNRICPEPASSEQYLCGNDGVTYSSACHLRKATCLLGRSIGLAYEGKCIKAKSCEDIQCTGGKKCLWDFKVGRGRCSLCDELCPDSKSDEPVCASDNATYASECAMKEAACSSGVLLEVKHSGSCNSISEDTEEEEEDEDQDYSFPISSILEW

[6] = target: Fibroblast growth factor 2 (Homo sapiens) (UniProt P09038); assay: FGF2 binders on small-molecule microarrays, primary screen, biochemical, small-molecule microarray, 635/667 nm fluorescence (AID 1133); settings: small-molecule microarray binding, FGF2, fluorescence 635/667; higher = more signal
Fibroblast growth factor 2 (Homo sapiens), sequence (P09038 whole entry, looked up): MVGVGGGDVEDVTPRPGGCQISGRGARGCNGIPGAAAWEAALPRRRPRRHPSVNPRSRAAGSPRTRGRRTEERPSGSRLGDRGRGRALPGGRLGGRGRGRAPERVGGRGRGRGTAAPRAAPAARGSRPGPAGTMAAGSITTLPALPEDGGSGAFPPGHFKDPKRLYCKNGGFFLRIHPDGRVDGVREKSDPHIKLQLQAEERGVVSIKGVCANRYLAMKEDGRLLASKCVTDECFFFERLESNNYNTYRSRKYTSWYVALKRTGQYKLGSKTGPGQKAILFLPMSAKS

[7] = mitochondrial membrane potential change in A549 cells, profiling panel, cell-based, JC-1 fluorescence, basal, 24 h, 100 nL (AID 1138); settings: higher = more signal;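 note: A549 lung adenocarcinoma cells under basal conditions with no added stimulus; test concentration not given here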
Lefty1 = Lefty1 binders on small-molecule microarrays, primary screen, biochemical, small-molecule microarray, 635/667 nm fluorescence (AID 1139); settings: small-molecule microarray binding, fluorescence 635/667; higher = more signal
[8] = tested on: wheat germ agglutinin (Triticum aestivum), Alexa647-labelled; assay: wheat germ agglutinin binders on compound microarrays, profiling panel, artefact control for SMM control-protein annotation, biochemical, small-molecule microarray, 635/667 nm fluorescence (AID 1140); settings: WGA-A647 binding, 635 nm fluorescence, higher = more signal;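 note: score merges 667 nm feature emission with signal to noise over triplicate slides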
[9] = target: Luciferin 4-monooxygenase (Photinus pyralis) (UniProt P08659); assay: firefly luciferase enzyme inhibitors, primary screen, biochemical, luminescence, purified enzyme, 2006 set (AID 1141); settings: SteadyGlo luminescence, 30 min, higher = more signal, called active from +8 up or from −8 down;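 note: cell-free assay with purified firefly luciferase at 100 ng per well in PBS; test concentration not given here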
Luciferin 4-monooxygenase (Photinus pyralis), sequence (P08659 whole entry, looked up): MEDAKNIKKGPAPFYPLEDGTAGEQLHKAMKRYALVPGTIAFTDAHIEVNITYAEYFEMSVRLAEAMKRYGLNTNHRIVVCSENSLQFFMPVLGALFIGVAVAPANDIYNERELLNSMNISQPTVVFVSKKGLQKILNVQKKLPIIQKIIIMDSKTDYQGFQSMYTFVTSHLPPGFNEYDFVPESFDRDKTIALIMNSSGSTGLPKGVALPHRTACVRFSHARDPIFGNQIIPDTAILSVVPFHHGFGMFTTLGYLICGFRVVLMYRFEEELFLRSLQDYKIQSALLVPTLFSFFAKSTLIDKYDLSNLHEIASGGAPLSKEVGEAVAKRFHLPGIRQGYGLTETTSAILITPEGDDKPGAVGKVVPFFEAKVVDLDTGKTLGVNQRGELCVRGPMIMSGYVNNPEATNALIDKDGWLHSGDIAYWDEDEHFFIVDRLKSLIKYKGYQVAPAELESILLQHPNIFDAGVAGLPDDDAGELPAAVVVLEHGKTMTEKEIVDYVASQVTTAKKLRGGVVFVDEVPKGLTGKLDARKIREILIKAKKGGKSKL

[10] = tested on: Wnt5a (protein binding on small-molecule microarray); assay: Wnt5a binders on small-molecule microarray, primary screen, biophysical, 635/667 nm fluorescence (AID 1142); settings: 635 nm fluorescence, higher = more signal;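 note: fluorescence read at 667 nm with signal to noise per printed feature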
[11] = cell viability in Huh7 cells, primary screen, cytotoxicity control for HCV replication inhibitor project, CellTiter-Glo luminescence, basal, 48 h (AID 1143); settings: Huh7 HCV replicon, higher = more signal, called active from +8 up or from −8 down;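 note: Huh7 hepatoma cells carrying a hepatitis C replication reporter with no stimulus; test concentration not given here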
[12] = P. aeruginosa biofilm formation inhibitors, primary screen, PAO1 strain, BacTiter-Glo luminescence, LB-PBS (AID 1144); settings: 12 h, higher = more signal
[13] = CREB reporter modulators without forskolin, primary screen, cell-based, PC12, CRE-LacZ reporter, unstimulated (AID 1145); settings: no forskolin, luminescence, 4.5 h, higher = more signal, called active from +8 up or from −8 down
[14] = CREB reporter modulators under forskolin, primary screen, cell-based, PC12, CRE-LacZ reporter, forskolin-stimulated (AID 1146); settings: luminescence, 4.5 h, higher = more signal, called active from +8 up or from −8 down;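 note: PC12 cells with 6xCRE LacZ reporter stimulated by forskolin 10 µM; beta-galactosidase reporter signal reflecting CREB driven transcription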
[15] = target: Streptavidin (Streptomyces avidinii) (UniProt P22629); assay: streptavidin binders on small-molecule microarray, primary screen, artefact control for SMM compound annotation, biophysical, 635/667 nm fluorescence (AID 1147); settings: streptavidin binding, higher = more signal;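 note: signal reflects streptavidin binding to arrayed compounds as a control protein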
Streptavidin (Streptomyces avidinii), sequence (P22629 whole entry, looked up): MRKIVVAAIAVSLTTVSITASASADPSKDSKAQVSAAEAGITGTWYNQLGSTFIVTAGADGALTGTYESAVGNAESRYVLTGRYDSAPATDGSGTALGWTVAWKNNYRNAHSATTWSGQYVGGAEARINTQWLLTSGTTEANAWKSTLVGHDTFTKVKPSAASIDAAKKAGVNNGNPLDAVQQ

[16] = small-molecule binders of probe aInhba, primary screen, biochemical, small-molecule microarray, 635/667 nm fluorescence (AID 1148); settings: higher = more signal;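 note: score merges 667nm spot fluorescence with signal-to-noise for antibody binding to printed compounds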
Torsin-1A (Homo sapiens) [17] = target: Torsin-1A (Homo sapiens) (UniProt O14656); assay: torsin A binders from cell lysate, primary screen, small-molecule microarray, wild-type, 635/667 nm (AID 1149); settings: COS7 hTOR1A-WT lysate, 635 nm fluorescence, higher = more signal
Torsin-1A (Homo sapiens), sequence (O14656 whole entry, looked up): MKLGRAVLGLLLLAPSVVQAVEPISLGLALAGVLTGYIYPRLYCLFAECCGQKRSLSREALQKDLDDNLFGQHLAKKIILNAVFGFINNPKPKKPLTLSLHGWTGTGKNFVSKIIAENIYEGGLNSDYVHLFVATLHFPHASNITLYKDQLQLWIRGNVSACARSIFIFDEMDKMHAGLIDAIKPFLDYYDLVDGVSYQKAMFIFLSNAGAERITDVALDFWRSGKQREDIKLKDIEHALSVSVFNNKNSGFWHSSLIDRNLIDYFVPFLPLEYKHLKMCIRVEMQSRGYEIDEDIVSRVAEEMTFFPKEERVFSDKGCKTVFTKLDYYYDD

Torsin-1A (Homo sapiens) [18] = target: Torsin-1A (Homo sapiens) (UniProt O14656); assay: small-molecule binders of mutant TOR1A in lysate, primary screen, cell lysate, small-molecule microarray, COS7 lysate, 635/667 nm fluorescence (AID 1150); settings: COS7 hTOR1A mutant lysate, 635 nm fluorescence, higher = more signal;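 note: score pools 667 nm emission and signal to noise measuring lysate protein binding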
[19] = tested on: Sonic hedgehog protein (Shh); assay: small-molecule binders of Shh protein, primary screen, biochemical, small-molecule microarray, 635/667 nm fluorescence (AID 1151); settings: small-molecule microarray binding, 635 nm fluorescence; higher = more signal;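 note: Shh protein binding to compounds spotted on small-molecule microarray slides; score combines spot fluorescence intensity with signal-to-noise across triplicate slides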

Compound | composite z-score [1] | composite z-score [2] | composite z-score [3] | composite z-score [4] | composite z-score [5] | composite z-score [6] | z-score [7] | composite z-score (Lefty1) | composite z-score [8] | z-score [9] | composite z-score [10] | z-score [11] | z-score [12] | z-score [13] | z-score [14] | composite z-score [15] | composite z-score [16] | composite z-score (Torsin-1A (Homo sapiens) [17]) | composite z-score (Torsin-1A (Homo sapiens) [18]) | composite z-score [19]
COC(=O)[C@@]1(Cc2ccc(OC)cc2)[C@H]2c3cc(C(=O)N4CCCC4)n(Cc4c(-c5ccccc5)noc4C)c3C[C@H]2CN1C(=O)c1ccccc1 | 1.45 | 1.27 | 0.372 | 0.695 | 0.699 | -0.298 | -0.608 | 0.0669 | 0.539 | 2.05 (inactive) | 1.01 | -3.29 (inactive) | -0.452 (inactive) | -0.185 (inactive) | -0.531 (inactive) | 0.945 | 0.659 | 1.27 | 0.776 | -0.314
C=C(C)[C@@H]1CC=C(C(O)C2C=CC3C(=O)N(c4ccccc4)C(=O)C3N2Nc2ccccc2F)CC1 (stereo not given in full) | 0.282 | 1.27 | 1.12 | 0.987 | 1.11 | 0.0538 | -0.568 | 0.531 | 1.27 | -0.809 (inactive) | 0.29 | 0.581 (inactive) | -0.887 (inactive) | 0.24 (inactive) | 0.493 (inactive) | 1.31 | 0.153 | 0.0552 | 0.77 | 0.27
CC(=O)c1ccc(C(O)C2C=CC3C(=O)N(c4ccccc4)C(=O)C3N2Nc2ccc(C#N)cc2)cc1 (stereo not given) | 0.631 | 1.01 | 1.27 | 0.72 | -0.111 | 0.196 | 0.0866 | -0.253 | 0.714 | -0.0334 (inactive) | -0.14 | 0.338 (inactive) | -0.864 (inactive) | 1.19 (inactive) | 0.574 (inactive) | 1.14 | 0.0422 | -0.167 | 0.261 | -0.964
CCCNC(=O)[C@@]1(c2ccc([N+](=O)[O-])cc2)CC(=O)N(C2CCCCC2)[C@@H]1c1ccc(CO)cc1 | 1.86 | 1.24 | 0.548 | 0.831 | 1.24 | 1.66 | 1.34 | 0.344 | 0.533 | -0.92 (inactive) | -0.0471 | -1.83 (inactive) | 0.812 (inactive) | 0.324 (inactive) | -0.775 (inactive) | 0.206 | 0.138 | 0.0388 | 0.455 | 0.511
COCCOC(=O)N1C(=O)[C@@]2(c3cc(C#CCC(C(=O)OC)C(=O)OC)ccc31)[C@H](C(=O)N1CCc3cc(OC)c(OC)cc3C1)[C@H]1C(=O)O[C@H](c3ccccc3)[C@H](c3ccccc3)N1[C@@H]2c1ccc(OCCO)cc1 | 2.19 | 1.2 | 0.497 | 0.783 | 1.31 | 1.45 | -1.04 | 1.02 | 0.519 | -1.25 (inactive) | 0.587 | -0.0887 (inactive) | -0.442 (inactive) | 0.0653 (inactive) | -0.333 (inactive) | 0.523 | 0.19 | 0.817 | 0.914 | 1.73
C=CCC(OC(C)=O)[C@@H]1[C@@H](N(Cc2cc3ccccc3o2)C(=O)c2ccc(-c3ccccc3)cc2)c2cc(OCCCO)ccc2N1C(=O)c1ccc2ccccc2c1 (stereo not given in full) | 0.0895 | 0.0833 | -0.394 | 0.394 | 0.874 | -0.198 | 1.26 | 0.795 | 0.196 | -0.455 (inactive) | -0.0582 | -0.282 (inactive) | 0.2 (inactive) | 1.22 (inactive) | 0.655 (inactive) | 0.0798 | -0.143 | 0.0664 | -0.0892 | 1.12
O=C1C2C=CC(C(O)c3ccc(F)cc3)N(n3cnnc3)C2C(=O)N1Cc1ccccc1 (stereo not given) | -0.782 | -0.657 | -0.284 | -0.48 | -0.524 | -0.529 | -1.3 | -0.881 | -0.271 | 1.24 (inactive) | -0.0707 | -3.57 (inactive) | -0.488 (inactive) | -0.527 (inactive) | -0.0197 (inactive) | -0.0183 | 0.0383 | -0.216 | 0.461 | -0.428
[N-]=[N+]=Nc1ccccc1C[C@]1(C(=O)N2CCOCC2)N=C(c2ccc(OCCCO)cc2)O[C@H]1c1ccccc1 | 2.06 | 1.21 | 0.3 | 0.905 | 1.42 | 1.81 | 2.81 | 0.435 | 1.2 | -2.31 (inactive) | 1.01 | -3.57 (inactive) | 0.567 (inactive) | 0.204 (inactive) | -0.0807 (inactive) | 0.65 | -0.0279 | 1.14 | 0.272 | 0.276
COC(=O)CCCCCCC(=O)Nc1ccc(NC(=O)CCCC[P+](c2ccccc2)(c2ccccc2)c2ccccc2)cc1 | 0.703 | 0.289 | -0.507 | -0.722 | 1.01 | 0.626 | 0.679 | 1.23 | 0.0334 | 1.3 (inactive) | 0.38 | -0.238 (inactive) | -0.873 (inactive) | 0.575 (inactive) | -1.85 (inactive) | 0.352 | -0.0645 | 0.463 | 0.28 | 1.89
COC(=O)[C@@]1(Cc2ccc(F)cc2)[C@H]2c3cc(C(=O)N4CCCC4)n(CCc4ccc(O)c(O)c4)c3C[C@H]2CN1C(=O)c1ccccc1 | -0.371 | -0.253 | 0.842 | -2.54 | -0.411 | -0.751 | -0.692 | -0.49 | -0.312 | -7.51 (inactive) | 1.2 | -1.78 (inactive) | -0.809 (inactive) | 3.05 (inactive) | -0.268 (inactive) | -0.185 | 1.24 | 0.0585 | 0.0389 | -0.987
